# Data: PubChem BioAssay (Tox21)
# Inconclusive results are not listed. Where a call stands in place of a potency, no number is given. Activity calls are given as the source filed them. Calls come from the whole dose curve; as a rule, active = well fitted cell-killing curve with a large enough effect in the repeat runs; inconclusive = weak or mixed curves, or effect the other way; inactive = flat fitted curve, though single readings scatter.
# Assay: qHTS RealTime-Glo MT Cell Viability Assay in HEK293 cells - 16 hour (AID 1224872); note: nearly all actives have a fitted effect of over 50% in size
# Conditions: RealTime-Glo luminescence; series mostly up to 76.8 µM
# Description: National Center for Advancing Translational Sciences [NCATS]
# NIH Chemical Genomics Center [NCGC]
# U.S. Environmental Protection Agency [EPA]
# National Institutes of Environmental Health Sciences [NIEHS]
# National Toxicology Program [NTP]
# U.S. Food and Drug Administration [FDA]
# Measure of cell viability is critical in the cell-base assay. Analysis of cell viability is necessary for the characterization of cell responses to cytotoxic drugs and environmental stress. A RealTime-Glo MT Cell Viability Assay to monitor cell viability in real time of continues cell culture during 40 hours of compound treatment was used to screen Tox21 10K library compounds in Hek293 cells. The RealTime-Glo MT Cell Viability Assay is a nonlytic, homogeneous, bioluminescent method to measure cell viability in real time using a simple, plate-based method. The assay involves adding NanoLuc luciferase and a cell-permeant prosubstrate to cells in culture. Viable cells reduce the proprietary prosubstrate to generate a substrate for NanoLuc luciferase. This substrate diffuses from cells into the surrounding culture medium, where it is rapidly used by the NanoLuc Enzyme to produce a luminescent signal. The signal correlates with the number of viable cells, making the assay well suited for cytotoxicity studies.
# Tox21 Assay Protocol Summary:
# The mixture of Hek293 cell suspension and reagents were dispensed at 600cells/6 ul/well in 1536-well tissue culture treated black solid bottom plates using a Multidrop dispenser. After the assay plates were incubated at a 37 C/5% CO2 incubator for 5 hours, 23 nL of compounds dissolved in DMSO, positive and negative controls was transferred to the assay plate by a pintool work station. The plates were incubated at 37 C for 40 hours. The luminescence intensity were measured at 0h, 8h, 16h, 24h, 32h and 40h time points using ViewLux plate reader during compound treatment.
# Potency is the fitted concentration of half-maximal effect.
row,SMILES,Potency
1,CN(C)CCCNCCCN,inactive
2,C=C(C)C(=O)OC(C)C,inactive
3,Nc1nc(N)c(-c2ccccc2)s1,inactive
4,CN1CCC[C@@H]1c1cccnc1,inactive
5,Cc1cccc(OCCOc2cccc(C)c2)c1,inactive
6,C[C@@H](C1=C(CCN(C)C)Cc2ccccc21)c1ccccn1,inactive
7,Cc1ccc(O)c([C@H](CCN(C(C)C)C(C)C)c2ccccc2)c1,inactive
8,CN1CCN(C2=Nc3ccccc3Sc3ccc(Cl)cc32)CC1,inactive
9,CCOc1ccc2[nH]cc(C(=O)NCc3ccccc3)c(=O)c2n1,inactive
10,CC(CN)CCCN (stereo not given),inactive
11,COc1ccc(C(C)=O)cc1,inactive
12,O=[N+]([O-])c1cc[n+]([O-])cc1,inactive
13,NCc1ccccc1,inactive
14,O=C(/C=C/c1ccc(O)c(O)c1)O[C@@H]1C[C@](O)(C(=O)O)C[C@@H](O)[C@H]1O,inactive
15,CCOC(=O)C1=NN(c2ccccc2)C(=O)C1,inactive
16,C1CCC2OC2C1 (stereo not given),inactive
17,Cc1ccccn1,inactive
18,O=S(=O)(O)c1ccc(O)c2ncccc12,inactive
19,CCCCCCc1ccc(N)cc1,inactive
20,COc1ccc2[nH]c(S(=O)Cc3ncc(C)c(OC)c3C)nc2n1 (stereo not given),inactive

row,SMILES,Potency
1,CC[C@@H]1C[C@H](N(Cc2cc(C(F)(F)F)cc(C(F)(F)F)c2)C(C)=O)c2cc(C(F)(F)F)ccc2N1C(=O)OC(C)C,inactive
2,CCOC(=S)SSC(=S)OCC,inactive
3,Cc1ccccc1N=Nc1ccc(N=Nc2c(O)ccc3ccccc23)c(C)c1,inactive
4,CCN(CC)CCOC(=O)C1(c2ccccc2)CCCC1,inactive
5,O=C1Nc2cc(Cl)ccc2Oc2ccccc21,inactive
6,O=C(O)Cn1c(C(=O)Nc2nc(-c3ccccc3Cl)cs2)cc2ccccc21,inactive
7,NC(N)=N/N=C/c1c(Cl)cccc1Cl,inactive
8,COc1ccc([C@@H]2Sc3ccccc3N(CCN(C)C)C(=O)[C@@H]2OC(C)=O)cc1,inactive
9,CC(=O)O[C@@H]1C(=O)O[C@@H]2[C@H]1OC(=O)[C@@H]2OC(C)=O,inactive
10,Cc1ccc2c(ccc3ccccc32)c1,inactive
11,Cc1cc(CC(=O)O)c(C)n1-c1ccc(Cl)cc1,inactive
12,Oc1ccc(Cc2ccccc2)cc1,36 µM (active)
13,CCCc1ccccc1,inactive
14,CN1CCC(OC(c2ccccc2)c2ccccc2)CC1,inactive
15,CCCCC(CC)(CO)CO,inactive
16,CCCCCCCCCC=O,inactive
17,Oc1ccc(C(O)CNCCCCCCNCC(O)c2ccc(O)c(O)c2)cc1O (stereo not given),inactive
18,NC1CCN(c2nc3c(cc2F)c(=O)c(C(=O)O)cn3-c2ccc(F)cc2F)C1 (stereo not given),inactive
19,CC(C)(C)c1cc(CCC(=O)OCC(COC(=O)CCc2cc(C(C)(C)C)c(O)c(C(C)(C)C)c2)(COC(=O)CCc2cc(C(C)(C)C)c(O)c(C(C)(C)C)c2)COC(=O)CCc2cc(C(C)(C)C)c(O)c(C(C)(C)C)c2)cc(C(C)(C)C)c1O,inactive
20,CCCCCCCCCO,inactive
